# Inconclusive results are not listed. The list shows a part of the results. A call without a number means that no potency is given here. Activity calls are given as the source filed them. Unless noted, calls come from the whole dose curve; as a rule, active = well fitted curve in the direction sought with a large enough effect; inconclusive = small, poorly fitted or top-dose-only effect, or another doubt; inactive = no such curve, though single readings can be large; an effect the other way counts as inactive or inconclusive.
# Key:
# [1] = molecular target: Endonuclease 4 (Escherichia coli (strain K12)) (UniProt P0A6C1); assay: Counterscreen for APE1 Inhibitors: qHTS Assay for Inhibitors of Endonuclease IV (AID 2565); note: potency is the fitted concentration of half-maximal effect
# Summary of the method: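 2 nM enzyme was preincubated with compounds for 15 min at room temperature in 50 mM Tris-HCl pH 7.5, 50 mM NaCl, 2 mM MgCl2, 1 mM DTT, 0.01% Tween-20. 50 nM THF-abasic TAMRA/BHQ-2 duplex substrate started the reaction.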
# [2] = molecular target: DNA repair nuclease/redox regulator APEX1 (Homo sapiens) (UniProt P27695); assay: Confirmation qHTS Assay for Inhibitors of the Human Apurinic/apyrimidinic Endonuclease 1 (APE1) (AID 2572); note: nearly all actives have a fitted effect of over 30% in size; note: potency is the fitted concentration of half-maximal effect
# Summary of the method: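 Fluorescence gain at 598 nm (Ex 525 nm) reports APE1 cleavage of a TAMRA/BHQ-2-labelled duplex carrying a tetrahydrofuran abasic site, 50 nM final. Activity taken as third-minus-first kinetic read after 15 min compound preincubation, room temperature.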
# [3] = qHTS for differential inhibitors of proliferation of Plasmodium falciparum line HB3 (AID 1886); conditions: Potency: Plasmodium falciparum HB3 proliferation inhibition;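 note: parasites grown with compound for 72 h before SYBR Green readout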; note: potency is the fitted concentration of half-maximal effect
# [4] = molecular target: Ferritin light chain (Equus caballus) (UniProt P02791); assay: qHTS Validation Assay for Identification of Novel General Anesthetics (AID 2323); note: series mostly up to about 77 µM
# Ferritin light chain (Equus caballus), sequence (P02791 2-175 limits assumed): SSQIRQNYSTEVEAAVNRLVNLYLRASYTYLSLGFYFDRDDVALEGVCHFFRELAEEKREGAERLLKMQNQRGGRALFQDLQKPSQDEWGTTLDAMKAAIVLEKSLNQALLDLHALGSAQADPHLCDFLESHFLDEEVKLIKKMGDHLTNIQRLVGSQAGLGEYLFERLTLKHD
# Summary of the method: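 Apoferritin from horse spleen (10 uM) was mixed with 1-aminoanthracene at 50% saturation in PBS, then compounds were added. After 10 min at room temperature, fluorescence was read (ex 380 nm, em 535 nm) and normalized to free-probe and complex controls.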
# [5] = molecular target: ATP-dependent DNA helicase Q1 (Homo sapiens) (UniProt P46063); assay: qHTS Validation Assay for Inhibitors of RecQ-Like Dna Helicase 1 (RECQ1) (AID 2353)
# Summary of the method: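 50 nM RECQ1T1 preincubated 15 min with compound in Tris pH 8.0 buffer with MgCl2, DTT, Tween-20 and 2.5 ug/ml poly(dI-dC); started with 200 nM TAMRA/BHQ-2 forked duplex and 2 mM ATP. Unwinding read as fluorescence (525/598 nm), two reads 2 h apart.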
# [6] = Cytometric Cell-Based qHTS for Inhibitors of the mTORC1 Signaling Pathway in MEF (Tsc2-/-, p53-/-) Cells (AID 2660);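 note: percent of cells above a phospho-rpS6 to PI ratio cutoff in each well; series mostly up to about 38 µM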
# Summary of the method: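 Tsc2-/-, p53-/- MEFs (empty vector) exposed to compound 24 h at 37 C, fixed, stained with Alexa-488 anti-phospho-rpS6 Ser235/236 and propidium iodide. Acumen laser scanning; phospho-S6/PI ratio thresholded against 7.5 nM rapamycin, reported as % positive cells.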
# [7] = High Content Imaging Cell-Based qHTS for Inhibitors of the mTORC1 Signaling Pathway in MEF (Tsc2-/-, p53-/-) Cells (AID 2666);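 note: percent of cells scored positive for phospho-rpS6 Ser235/236 immunostaining by imaging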
# Summary of the method: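 Read-out: % positive cells per well, with thresholds from highest- and lowest-signal wells, based on phospho-rpS6 (Ser235/236) intensity normalized to Hoechst nuclear stain. Cells: Tsc2-/-, p53-/- MEFs carrying empty vector; compound 24 hrs, 37 degree Celsius.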
# [8] = High Content Imaging Cell-Based qHTS for Inhibitors of the mTORC1 Signaling Pathway in MEF Cells (AID 2667); note: potency is the fitted concentration of half-maximal effect
# Summary of the method: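 MEF (Tsc2-/-, p53-/-, WT Tsc2 re-expressed); cpd 24 h, 37 °C; PFA fix; Alexa-488 anti-p-rpS6 Ser235/236, PI, Hoechst; IN Cell imaging; Hoechst/Alexa-488 intensity ratio; % active cells, thresholds set from rapamycin and DMSO wells.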
# [9] = Cytometry Cell-Based qHTS for Inhibitors of the mTORC1 Signaling Pathway in MEF cells (AID 2668); note: potency is the fitted concentration of half-maximal effect
# Summary of the method: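 Pathway inhibition in WT Tsc2-rescued Tsc2-/-, p53-/- MEFs is measured as the Alexa-488 phospho-rpS6 to propidium iodide intensity ratio after 24 hrs of compound at 37 degree Celsius. PI-stained cell number gives viability.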
# [10] = Validation screen for small molecules that induce DNA re-replication in MCF 10A normal breast cells (AID 463097); note: nearly all actives have a fitted effect of over 60% in size; note: potency is the fitted concentration of half-maximal effect
# Summary of the method: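 DNA re-replication was detected as a rise in nuclei with elevated Hoechst fluorescence after a 48 hr compound exposure of MCF 10A cells at 37 C.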
# [11] = molecular target: Ubiquitin carboxyl-terminal hydrolase 2 (Homo sapiens) (UniProt O75604); assay: qHTS Validation Assay for Inhibitors of Ubiquitin-specific Protease USP2a Using CHOP2 as the Reporter (AID 463106)
# Ubiquitin carboxyl-terminal hydrolase 2 (Homo sapiens), sequence (O75604 whole entry, looked up): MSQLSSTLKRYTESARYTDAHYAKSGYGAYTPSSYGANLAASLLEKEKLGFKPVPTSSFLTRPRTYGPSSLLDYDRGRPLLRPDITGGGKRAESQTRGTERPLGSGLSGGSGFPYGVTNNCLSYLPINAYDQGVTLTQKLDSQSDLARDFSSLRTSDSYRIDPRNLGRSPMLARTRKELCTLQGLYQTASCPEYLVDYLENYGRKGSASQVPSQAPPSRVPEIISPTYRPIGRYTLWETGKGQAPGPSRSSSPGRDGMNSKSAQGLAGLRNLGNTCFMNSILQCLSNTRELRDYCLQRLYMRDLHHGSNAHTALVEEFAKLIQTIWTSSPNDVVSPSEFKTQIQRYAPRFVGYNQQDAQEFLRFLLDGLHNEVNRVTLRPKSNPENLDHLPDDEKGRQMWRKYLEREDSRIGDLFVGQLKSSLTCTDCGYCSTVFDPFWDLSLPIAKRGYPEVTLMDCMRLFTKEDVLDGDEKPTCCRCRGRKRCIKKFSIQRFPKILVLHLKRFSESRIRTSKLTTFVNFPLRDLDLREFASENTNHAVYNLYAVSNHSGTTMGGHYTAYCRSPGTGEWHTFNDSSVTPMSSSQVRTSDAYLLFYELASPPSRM
# Summary of the method: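 USP2 core (10nM final) was preincubated with compound for 30min at RT in 20mM Tris-HCl pH 8.0, 2mM CaCl2, 2mM beta-mercaptoethanol, 0.05% CHAPS. Ub-CHOP2 and reporter substrate (25nM each) were added, and fluorescence (Ex 485/Em 531nm) was read after 60min.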
# [12] = molecular target: DNA polymerase III PolC-type (Bacillus subtilis (strain 168)) (UniProt P13267); assay: qHTS Validation Assay for the Inhibitors of DNA Replication in Gram-Positive Bacteria (AID 485295);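 note: reconstituted holoenzyme with PolC plus beta clamp SSB and primase; PicoGreen fluorescence of double-stranded DNA made on primed circular M13 template; series mostly up to about 57 µM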
# DNA polymerase III PolC-type (Bacillus subtilis (strain 168)), sequence (P13267 whole entry, looked up): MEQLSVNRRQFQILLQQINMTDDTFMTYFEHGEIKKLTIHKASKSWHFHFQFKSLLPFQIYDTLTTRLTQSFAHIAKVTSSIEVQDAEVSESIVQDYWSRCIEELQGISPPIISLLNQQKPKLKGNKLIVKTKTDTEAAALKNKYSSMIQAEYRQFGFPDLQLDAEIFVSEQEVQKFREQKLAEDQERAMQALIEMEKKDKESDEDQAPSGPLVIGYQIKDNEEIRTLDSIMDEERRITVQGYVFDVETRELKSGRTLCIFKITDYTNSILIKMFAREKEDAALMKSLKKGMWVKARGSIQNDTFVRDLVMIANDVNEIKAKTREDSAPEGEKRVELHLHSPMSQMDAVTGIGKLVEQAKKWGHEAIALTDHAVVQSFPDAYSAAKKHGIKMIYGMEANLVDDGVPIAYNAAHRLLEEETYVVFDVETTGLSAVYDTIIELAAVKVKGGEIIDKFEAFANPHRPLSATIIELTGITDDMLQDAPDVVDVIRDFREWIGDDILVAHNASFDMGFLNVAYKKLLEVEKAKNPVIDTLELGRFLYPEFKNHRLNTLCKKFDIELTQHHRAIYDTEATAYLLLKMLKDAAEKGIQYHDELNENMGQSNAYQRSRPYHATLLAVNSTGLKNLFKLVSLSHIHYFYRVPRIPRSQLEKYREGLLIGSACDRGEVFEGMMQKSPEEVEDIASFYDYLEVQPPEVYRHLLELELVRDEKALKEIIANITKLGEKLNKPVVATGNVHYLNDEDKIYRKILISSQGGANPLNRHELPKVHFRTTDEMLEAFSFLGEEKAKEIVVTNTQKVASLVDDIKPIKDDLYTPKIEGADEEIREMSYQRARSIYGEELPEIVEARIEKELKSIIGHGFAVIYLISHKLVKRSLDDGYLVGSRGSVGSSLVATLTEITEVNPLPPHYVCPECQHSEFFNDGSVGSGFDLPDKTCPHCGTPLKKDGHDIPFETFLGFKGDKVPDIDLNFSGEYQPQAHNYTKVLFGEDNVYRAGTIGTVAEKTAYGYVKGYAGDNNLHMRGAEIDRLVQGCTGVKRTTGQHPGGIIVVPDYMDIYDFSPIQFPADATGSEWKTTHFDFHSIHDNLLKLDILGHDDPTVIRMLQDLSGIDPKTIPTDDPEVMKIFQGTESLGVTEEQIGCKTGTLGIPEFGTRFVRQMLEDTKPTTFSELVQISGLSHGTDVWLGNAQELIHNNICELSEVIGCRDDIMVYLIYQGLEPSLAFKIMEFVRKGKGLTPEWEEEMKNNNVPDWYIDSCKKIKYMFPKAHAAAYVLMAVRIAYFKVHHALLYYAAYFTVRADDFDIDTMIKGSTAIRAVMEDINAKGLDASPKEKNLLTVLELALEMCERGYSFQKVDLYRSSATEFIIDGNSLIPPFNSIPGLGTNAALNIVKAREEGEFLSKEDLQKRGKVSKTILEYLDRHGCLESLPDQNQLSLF
# Summary of the method: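 Primed replication of single-stranded M13Gori by a four-protein B. subtilis holoenzyme is measured at room temperature. Double-stranded product is quantified by PicoGreen fluorescence after an EDTA stop; inhibition is scaled between DMSO and EDTA controls.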
# [13] = molecular target: Tumor susceptibility gene 101 protein (Homo sapiens) (UniProt Q99816); assay: qHTS Validation Assay for Iinhibitors of HIV-1 Budding by Blocking the Interaction of PTAP/TSG101 (AID 485342; calls by dose curve)
# Tumor susceptibility gene 101 protein (Homo sapiens), sequence (Q99816 whole entry, looked up, the tested form may be a part): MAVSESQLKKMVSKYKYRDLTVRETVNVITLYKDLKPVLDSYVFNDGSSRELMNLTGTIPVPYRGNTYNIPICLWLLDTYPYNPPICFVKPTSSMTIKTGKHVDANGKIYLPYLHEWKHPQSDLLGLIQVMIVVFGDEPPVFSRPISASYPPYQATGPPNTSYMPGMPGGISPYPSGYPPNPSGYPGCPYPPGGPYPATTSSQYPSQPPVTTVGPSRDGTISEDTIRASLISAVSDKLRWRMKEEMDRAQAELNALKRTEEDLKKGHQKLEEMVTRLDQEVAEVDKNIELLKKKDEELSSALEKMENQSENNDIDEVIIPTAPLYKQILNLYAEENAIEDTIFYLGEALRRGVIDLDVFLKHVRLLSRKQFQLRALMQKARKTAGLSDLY
# Summary of the method: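 Fluorescence anisotropy measured PTAP-Tsg101 interaction. Final concentrations were 10 uM protein domain and 50 nM labeled peptide, equilibrated 20 min at room temperature.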
# [14] = molecular target: Beta-2 adrenergic receptor (Homo sapiens) (UniProt P07550); assay: qHTS validation assay of beta-arrestin-biased ligands of beta2-adrenergic receptor (AID 485366)
# Beta-2 adrenergic receptor (Homo sapiens), sequence (P07550 whole entry, looked up): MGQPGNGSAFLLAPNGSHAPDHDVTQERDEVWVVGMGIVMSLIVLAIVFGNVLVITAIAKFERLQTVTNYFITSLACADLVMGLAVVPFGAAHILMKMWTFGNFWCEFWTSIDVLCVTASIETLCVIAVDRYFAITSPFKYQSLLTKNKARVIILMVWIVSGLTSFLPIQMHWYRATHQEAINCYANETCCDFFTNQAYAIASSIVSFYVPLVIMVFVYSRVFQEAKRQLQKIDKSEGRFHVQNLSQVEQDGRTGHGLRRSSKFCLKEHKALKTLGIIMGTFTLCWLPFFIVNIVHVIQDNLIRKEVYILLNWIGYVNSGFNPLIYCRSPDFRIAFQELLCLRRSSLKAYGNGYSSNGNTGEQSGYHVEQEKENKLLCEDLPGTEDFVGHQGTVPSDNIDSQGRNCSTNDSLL
# Summary of the method: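 Tango cells expressing recombinant beta2-AR and beta-arrestin with tTA-driven luciferase, in DMEM with 1% FBS. Compounds were titrated up to 46 microM for 18 hr at 37 degrees C. Luminescence was read 15 min after substrate; curves were fitted and class-assigned.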
# [15] = molecular target: RecQ-like DNA helicase BLM (Homo sapiens) (UniProt P54132); assay: qHTS Validation Assay for Inhibitors of Bloom's syndrome helicase (BLM) (AID 2364)
# RecQ-like DNA helicase BLM (Homo sapiens), sequence (P54132 whole entry, looked up): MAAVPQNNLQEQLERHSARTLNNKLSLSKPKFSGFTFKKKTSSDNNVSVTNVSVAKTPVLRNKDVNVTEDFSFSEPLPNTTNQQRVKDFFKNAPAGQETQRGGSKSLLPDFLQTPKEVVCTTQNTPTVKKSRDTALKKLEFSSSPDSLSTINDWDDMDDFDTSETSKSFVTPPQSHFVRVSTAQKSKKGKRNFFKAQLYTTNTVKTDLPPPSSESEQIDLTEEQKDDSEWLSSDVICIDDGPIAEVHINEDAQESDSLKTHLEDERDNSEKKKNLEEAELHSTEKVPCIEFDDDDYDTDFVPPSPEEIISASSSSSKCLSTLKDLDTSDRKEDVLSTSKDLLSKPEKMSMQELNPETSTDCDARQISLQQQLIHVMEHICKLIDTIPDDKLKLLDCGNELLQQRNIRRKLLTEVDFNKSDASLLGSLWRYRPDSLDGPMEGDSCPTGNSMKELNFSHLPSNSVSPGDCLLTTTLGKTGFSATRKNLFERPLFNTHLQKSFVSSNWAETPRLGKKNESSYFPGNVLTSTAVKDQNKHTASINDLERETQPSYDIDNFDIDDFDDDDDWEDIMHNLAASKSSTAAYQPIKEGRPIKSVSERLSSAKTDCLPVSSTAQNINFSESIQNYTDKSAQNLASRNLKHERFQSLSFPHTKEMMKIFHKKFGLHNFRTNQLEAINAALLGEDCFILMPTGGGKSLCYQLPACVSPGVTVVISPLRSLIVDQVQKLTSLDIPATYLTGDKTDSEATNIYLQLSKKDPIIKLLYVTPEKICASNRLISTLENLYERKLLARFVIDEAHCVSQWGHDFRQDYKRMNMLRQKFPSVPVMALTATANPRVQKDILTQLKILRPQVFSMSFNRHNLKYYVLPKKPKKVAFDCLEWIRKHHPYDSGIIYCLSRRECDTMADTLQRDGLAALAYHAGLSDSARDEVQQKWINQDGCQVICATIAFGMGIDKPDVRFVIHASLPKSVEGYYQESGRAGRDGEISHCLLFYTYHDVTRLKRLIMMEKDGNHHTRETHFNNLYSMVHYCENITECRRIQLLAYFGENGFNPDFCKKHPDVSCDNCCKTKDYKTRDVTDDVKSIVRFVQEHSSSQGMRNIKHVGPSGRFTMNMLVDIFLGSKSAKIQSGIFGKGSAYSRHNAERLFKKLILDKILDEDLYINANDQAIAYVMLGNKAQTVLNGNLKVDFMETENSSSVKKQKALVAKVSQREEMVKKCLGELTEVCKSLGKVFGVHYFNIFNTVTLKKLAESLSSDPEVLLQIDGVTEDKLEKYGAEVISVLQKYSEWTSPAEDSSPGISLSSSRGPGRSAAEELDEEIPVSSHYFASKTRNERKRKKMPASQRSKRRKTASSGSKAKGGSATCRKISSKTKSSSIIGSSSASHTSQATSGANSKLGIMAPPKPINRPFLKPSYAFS
# Summary of the method: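 BLM 50 nM in 25 mM Tris-HCl pH 8.0, 5 mM NaCl, 2 mM MgCl2, 1 mM DTT, 0.01% Tween-20, 2.5 ug/ml poly(dI-dC); 15 min cpd preinc, RT. Start: 200 nM forked DNA + 2 mM ATP (final). TAMRA read, 2 reads 2 h apart.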
# [16] = qHTS Validation Assay to Find Inhibitors of Chronic Active B-Cell Receptor Signaling (AID 485345; active = well fitted curve in the direction sought with a large enough effect in the main read-out, with a control signal flat, not every such curve was filed as active)
# Summary of the method: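 TMD8 ABC-DLBCL cells with dox-inducible green luciferase–IκBα fusion and red native luciferase; compounds 46 uM–3 nM, 4 h at 37C with doxycycline in 0.5% FBS IMDM. Green/red ratio normalized to basal and 10 uM MG-132.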
# [17] = Quantitative high throughput screen for delayed death inhibitors of the malarial parasite plastid, 96 hour incubation (AID 488745); note: nearly all actives have a fitted effect of over 70% in size; note: potency is the fitted concentration of half-maximal effect
# Summary of the method: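 P. falciparum carrying an integrated firefly luciferase reporter, grown in erythrocytes (2% hematocrit, 0.1% parasitemia final) in RPMI 1640/0.5% Albumax, was exposed to compound for 96 h (two generations) at 37 C, 5% CO2. Luminescence decrease indicated growth inhibition.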
# [18] = qHTS Assay for Modulators of Human Peripheral Myelin Protein 22 (PMP22) Expression/Activity (AID 1967; active = well fitted curve in the direction sought with a large enough effect in the signal ratio; the % refers to the signal ratio)
# Summary of the method: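 Quantitative HTS in a mouse Schwann cell line expressing dual click beetle luciferases: Pmp22 promoter (green) and control EF-alpha promoter (red). After 24h treatment, corrected green/red signal ratio gave %Activity relative to untreated cells.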
# [19] = molecular target: ATP-dependent 6-phosphofructokinase (Trypanosoma brucei brucei) (UniProt O15648); assay: qHTS Validation Assay to Find Inhibitors of T. brucei phosphofructokinase (AID 485368); note: potency is the fitted concentration of half-maximal effect
# ATP-dependent 6-phosphofructokinase (Trypanosoma brucei brucei), sequence (O15648 whole entry, looked up): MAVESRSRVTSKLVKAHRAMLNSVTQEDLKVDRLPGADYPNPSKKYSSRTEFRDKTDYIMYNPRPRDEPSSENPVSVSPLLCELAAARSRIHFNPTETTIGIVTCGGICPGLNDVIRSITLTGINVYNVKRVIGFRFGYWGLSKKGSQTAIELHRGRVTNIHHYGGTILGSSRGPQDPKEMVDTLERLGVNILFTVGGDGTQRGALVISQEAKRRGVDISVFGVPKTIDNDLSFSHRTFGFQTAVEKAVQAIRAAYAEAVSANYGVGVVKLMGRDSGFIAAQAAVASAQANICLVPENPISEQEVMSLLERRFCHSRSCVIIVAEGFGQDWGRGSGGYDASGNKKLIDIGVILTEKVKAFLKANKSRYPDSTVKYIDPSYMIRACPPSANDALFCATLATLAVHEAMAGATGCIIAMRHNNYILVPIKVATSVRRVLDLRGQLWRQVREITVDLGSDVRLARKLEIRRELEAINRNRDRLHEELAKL
# Summary of the method: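 Activity was read as ADP production by luminescence (ADP-Glo) after 45 min at room temperature. The enzyme was 1.25nM PFK in 0.1M TEA pH 8.0 with 0.5 mM F6P, 0.1mM ATP and 5 mM MgCl2. Compounds were titrated up to 57 uM and % activity normalized to no-enzyme and full-enzyme controls.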
SMILES,Potency [1],Potency [2],Potency [3],Potency [4],Potency [5],outcome [6],Potency [7],Potency [8],Potency [9],Potency [10],Potency [11],Potency [12],outcome [13],outcome [14],Potency [15],outcome [16],Potency [17],outcome [18],Potency [19]
CO/N=C(\C(=O)N[C@@H]1C(=O)N2C(C(=O)O)=C(COC(C)=O)CS[C@H]12)c1csc(N)n1 (stereo in doubt),inactive,inactive,–,–,–,–,–,–,–,–,–,–,–,–,–,–,–,–,–
C[N+](C)(CCCCCC[N+](C)(C)CCCN1C(=O)c2cccc3cccc(c23)C1=O)CCCN1C(=O)c2cccc3cccc(c23)C1=O,3.55 µM (active),4.47 µM (active),–,–,–,–,–,–,–,–,–,–,–,–,–,–,–,–,–
CC(C)(C)c1ccc(S(=O)(=O)/C=C/C#N)cc1,–,–,8.91 µM (active),inactive,inactive,inactive,inactive,inactive,inactive,1.12 µM (active),inactive,inactive,inactive,inactive,–,–,–,–,–
COc1cc2nc(N3CCN(C(=O)OCc4ccccc4)C(C(=O)NC(C)(C)C)C3)nc(N)c2cc1OC (centres undefined),–,–,7.94 µM (active),inactive,inactive,inactive,inactive,–,–,–,inactive,inactive,inactive,inactive,inactive,–,–,–,–
Ic1ccc(N2CCN(Cc3c[nH]c4ncccc34)CC2)cc1,–,–,11.2 µM (active),inactive,inactive,inactive,inactive,inactive,inactive,–,inactive,–,inactive,inactive,–,inactive,inactive,–,–
NCCNC(=O)c1ncsc1-c1cccc(F)c1,–,–,inactive,inactive,inactive,inactive,–,inactive,inactive,inactive,inactive,inactive,inactive,inactive,inactive,inactive,inactive,–,–
c1cnc2c(c1)ccc1cccnc12,–,–,2 µM (active),inactive,inactive,inactive,–,0.0465 µM (active),–,–,inactive,–,inactive,inactive,inactive,inactive,1.85 µM (active),–,–
CCCCCCCCCCCCCCCC(=O)OC(CC(=O)O)C[N+](C)(C)C (centres undefined),–,–,inactive,–,inactive,inactive,–,inactive,–,–,inactive,–,inactive,inactive,–,–,inactive,inactive,inactive
COC1=C(OC)C(=O)c2ccccc2C1=O,–,–,11.2 µM (active),inactive,inactive,–,inactive,–,–,–,inactive,inactive,inactive,inactive,–,inactive,inactive,–,–
O=C(O)CC[C@@H](C(=O)O)N1C(=O)c2ccccc2C1=O,–,–,inactive,inactive,inactive,inactive,inactive,inactive,–,inactive,inactive,inactive,inactive,inactive,inactive,inactive,inactive,–,–
CCCCCCCCCCCCCCCCCCNC(=O)OCC(COP(=O)([O-])OCC[n+]1ccsc1)OC (centres undefined),–,–,11.2 µM (active),–,inactive,–,–,inactive,–,–,–,inactive,inactive,inactive,–,inactive,inactive,inactive,–
NC(CCCP(=O)(O)O)C(=O)O (centres undefined),–,–,inactive,inactive,inactive,inactive,inactive,inactive,–,inactive,inactive,inactive,inactive,inactive,–,inactive,inactive,–,–
COc1ccccc1N1CCN(CCCCNS(=O)(=O)c2cccc3c(N(C)C)cccc23)CC1,–,–,12.6 µM (active),inactive,inactive,inactive,inactive,–,16.5 µM (active),–,inactive,–,inactive,inactive,–,–,inactive,–,–
CN(C)CCC(c1ccc(Cl)cc1)c1ccccn1 (centres undefined),–,–,inactive,inactive,inactive,inactive,inactive,inactive,inactive,inactive,inactive,inactive,inactive,inactive,inactive,inactive,inactive,–,–
O=C(/C=C/c1ccc(O)cc1)c1ccc(O)cc1O,–,–,12.6 µM (active),inactive,inactive,inactive,inactive,inactive,–,–,inactive,inactive,inactive,inactive,–,–,–,–,–
CN1CCc2cccc3c2C1Cc1ccc(O)c(O)c1-3 (centres undefined),–,–,2 µM (active),inactive,inactive,inactive,–,inactive,inactive,–,inactive,inactive,inactive,inactive,inactive,–,–,–,12 µM (active)
COc1cccc(C(=O)NCCN2CCN(c3ccc(Cl)cc3)CC2)c1,–,–,inactive,inactive,inactive,inactive,inactive,inactive,–,inactive,inactive,inactive,inactive,inactive,inactive,inactive,inactive,–,inactive
CN(C)C(N)=NCCC[C@H](N)C(=O)O,–,–,inactive,inactive,inactive,inactive,inactive,inactive,inactive,inactive,inactive,inactive,inactive,inactive,–,inactive,inactive,–,inactive
Cc1cc(NC(=O)Nc2ccc3c(ccn3C)c2)sn1,–,–,12.6 µM (active),inactive,inactive,inactive,inactive,inactive,inactive,inactive,inactive,inactive,inactive,inactive,–,–,inactive,–,–

# Source: PubChem BioAssay (NCATS)
